Assay outcomes deposited in PubChem BioAssay by National Center for Advancing Translational Sciences (NCATS).
Compounds with a hit are over-represented: about 21% of the library has one in this group of screens.
ELG1 repair inh = ELG1-dependent DNA repair inhibition | HEK293T ELG1-luciferase reporter, luminescence, 16 h; DNA damage induced by 5-fluorouridine | Potency, µM (series often up to 46.1 µM), most hits filed as inhibitors | 330,000 compounds, 2.3% hits | AID 504467; also: nearly all actives have a fitted effect of over 55% in size
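5-Fluorouridine DNA damage + compound/DMSO, 2,000 cells/well, 16 h, 37 °C/5% CO2. ONE-Glo, 30 min RT, luminescence. Readout = decrease in reporter signal.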
TDP1 cell CPT = growth inhibition of DT40 Tdp1-/-;hTDP1 cells with camptothecin (screen for TDP1 inhibitors); chicken DT40 Tdp1-/-;hTDP1 cells + 20 nM CPT, ATP luminescence, 48 h; Potency, µM (doses to about 46.2 µM), most hits filed as inhibitors; 420,000 compounds, 12% hits; AID 686979; also: nearly all actives have a fitted effect of over 55% in size
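Chicken DT40 Tdp1-/- cells stably complemented with human TDP1 were seeded at 400 cells/well in medium containing 20 nM camptothecin, exposed to pin-transferred compounds, and grown at 37 °C for at least 48 hr. Viability was read as ATP luminescence.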
RORg inh = ROR gamma (mouse) transcription inhibition. Drosophila S2 Gal4-RORgamma UAS-luciferase reporter, 20 h. Potency, µM (highest dose often 53.6 µM), hits mostly inhibitors. 310,000 compounds, 5.4% hits; also: nearly all actives have a fitted effect of over 60% in size
Target sequence (P51450 whole entry, looked up, the tested form may be a part): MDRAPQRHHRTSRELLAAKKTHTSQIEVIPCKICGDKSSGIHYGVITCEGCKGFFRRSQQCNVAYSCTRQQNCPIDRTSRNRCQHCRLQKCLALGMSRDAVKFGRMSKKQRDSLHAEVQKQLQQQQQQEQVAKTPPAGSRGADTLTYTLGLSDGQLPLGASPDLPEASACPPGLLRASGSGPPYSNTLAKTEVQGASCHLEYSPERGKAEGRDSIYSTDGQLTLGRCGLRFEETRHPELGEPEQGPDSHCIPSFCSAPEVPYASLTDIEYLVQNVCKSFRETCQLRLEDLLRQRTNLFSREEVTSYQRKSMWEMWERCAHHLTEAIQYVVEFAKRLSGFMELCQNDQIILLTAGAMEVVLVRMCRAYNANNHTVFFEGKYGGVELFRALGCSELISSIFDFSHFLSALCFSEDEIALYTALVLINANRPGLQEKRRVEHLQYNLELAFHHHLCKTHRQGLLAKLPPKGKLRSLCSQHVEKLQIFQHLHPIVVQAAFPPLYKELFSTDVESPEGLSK
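Stably transfected Drosophila Schneider cells are the test system, with ROR gamma fused to Gal4 and luciferase under UAS control; luminescence is read after 20 hr of 700 uM copper sulfate induction at ambient temperature.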
IL1B secr inh = inflammasome signaling inhibition, IL-1 beta readout. THP-1 LPS/ATP IL-1B secretion, AlphaLISA, 16 h; hits give low values. activity change, % at 57.5 µM. 360,000 compounds, 4.7% hits; in the data active = activity change below about -50%; inconclusive = mostly about -30% to -49%
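THP-1 cells pretreated 1 hr with compounds (up to 57.5 uM final), then stimulated with LPS (250 ng/mL final) plus ATP (1.25 mM final); secreted IL-1B measured by AlphaLISA after 16 hr, decreased signal indicating inhibition.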
DT40 TDP1 no CPT = qHTS for Inhibitors of human tyrosyl-DNA phosphodiesterase 1 (TDP1): qHTS in cells in absence of CPT | 420,000 compounds, 15% hits | Potency, µM (series often up to 46.2 µM), most hits filed as inhibitors | AID 686978, 2013 | DT40 Tdp1-/- hTDP1 cells, no CPT, ATP luminescence, 48 h; also: nearly all actives have a fitted effect of over 55% in size
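DT40 Tdp1-/-;hTDP1 cells, no CPT (DMSO vehicle only), 400 cells/well; compounds pin-transferred; ≥48 hr, 37 °C; CellTiter-Glo 30 min RT dark, luminescence read.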
VP16 counter = counter-screen for ROR gamma inhibitors: Gal4-VP16 reporter; Drosophila S2 Gal4-VP16 UAS-luciferase, luminescence, 20 h; Potency, µM (doses to about 53.6 µM), actives largely listed as inhibitors; 310,000 compounds, 3.5% hits; AID 2546;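 also: Gal4-VP16 expression switched on by copper sulfate through the metallothionein promoter; nearly all actives have a fitted effect of over 50% in size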
Hits are given with their value; 0 = inactive; ? = inconclusive; - = no result given; ! = not confirmed by another sample; [ ] = another dose, or the depositor's remark. Unless noted, calls follow the shape of the dose curve; as a rule, active = well fitted curve in the direction sought with a large enough effect; inconclusive = small, poorly fitted or top-dose-only effect, or another doubt; inactive = no such curve, though single readings can be large; an effect the other way counts as inactive or inconclusive.

SMILES	ELG1 repair inh	TDP1 cell CPT	RORg inh	IL1B secr inh	DT40 TDP1 no CPT	VP16 counter
Cc1ccc(C(=O)Nc2cc(C(F)(F)F)ccc2N2CCCCC2)cc1[N+](=O)[O-]	0	18.4µM	0	0	20.6µM	0
CC(C)(C)C(=O)c1c(N)[nH]c(C(=O)c2ccccc2)c1-c1ccc(Br)cc1	-	20.6µM	-	0	23.1µM	-
COc1ccccc1NC(=O)COC(=O)/C=C/c1ccc(OC)c(OC)c1	0	?	-	0	?	-
COc1ccc(NC(=O)Nc2ccc3nonc3c2)cc1	?	0	0	-	?	0
N#Cc1cc(C(=O)c2cc(Br)ccc2O)cn(Cc2ccccc2)c1=O	?	?	?	?	21µM	?
NC(=O)c1nc[nH]c1C(=O)Nc1cccc(NC(=O)c2cccc(C(F)(F)F)c2)c1	?	0	-	0	?	-
CCN(CCS(=O)(=O)c1ccc(Cl)cc1)C(=O)Nc1ccccc1	0	0	0	0	0	0
Cc1ccc(/C=C/C(=O)Nc2nnc(C)s2)o1	?	0	0	0	0	0
CN(C)C1=NCCN1CC1CCCCCC1	0	0	-	0	?	-
CC12CCC(=O)C=C1C(F)CC1C2C(O)CC2(C)C1CCC2(O)C(=O)CO (stereo unspecified)	-	0	-	-	0	-
Cc1cccc(CNC(=O)c2cnn(-c3ncc(C)c(-c4ccc(F)cc4)n3)c2C)n1	-	0[9.04 µM]	-	-	0	-
O=C(NCc1ccco1)c1cc(-c2ccco2)on1	?	23µM	0	0	?	0
CC(C)c1ccc(Nc2c(-c3ccc(N4CCOCC4)cc3)nc3ncccn23)cc1	-	0	-	-	0	-
COc1ccc(NC(=O)COc2ccc(N(C)S(=O)(=O)c3ccc(Cl)cc3)cc2)cc1OC	?	7.3µM	-	0	4.6µM	-
CCOC(=O)C1(C)CCCCN1C(=O)c1ccoc1 (stereo unspecified)	-	0	-	0	0	-
COc1ccc(NC(=O)N2CCCc3ccccc32)cc1OC	?	0	0	0	0	0
C=C1/C(=C\C=C2/CCC[C@]3(C)[C@@H]([C@H](C)CCCC(C)(C)O)CC[C@@H]23)C[C@@H](O)C[C@@H]1O	-	-	10µM!	-	-	?
CC(=O)Nc1ccc(SCc2csc(C)n2)cc1	0	0	?	0	0	0
O=C(c1ccccc1)C1CN(Cc2ccccc2)CCC1(O)c1ccccc1 (stereo unspecified)	0	7.3µM	0	?	12µM	0
O=[N+]([O-])c1cccc(-c2n[nH]c(=S)n2-c2ccc(Br)cc2)c1	0	0	10µM	0	?	0
COc1ccc(-c2nc3ccccc3n2Cc2ccc(C)cc2)cc1	-	16µM	13µM	0	?	?
O=C(O)C(c1ccccc1)N1C(=O)/C(=C/c2cccs2)SC1=S (stereo unspecified)	0	0	0	0	0	0
COc1ccc(NC(=O)C[C@H]2C(=O)N(c3ccc(OC)cc3)C[C@@H]2c2ccc(Br)cc2)cc1	-	?	-	0	23µM	-
COc1ccc(Cl)cc1NC(=O)CN(C)C(=O)CN1C(=O)NC2(CCCC2)C1=O	0	?	-	0	?	-
CCOC(=O)c1c(C)oc2nc(C)nc(NCCc3ccc(OCC)c(OCC)c3)c12	-	?	-	-	13µM	-
SMILES	ELG1 repair inh	TDP1 cell CPT	RORg inh	IL1B secr inh	DT40 TDP1 no CPT	VP16 counter
CNC(=O)c1c(NC(=O)CCS(=O)(=O)c2ccccc2)sc(C)c1C	0	?	-	0	?	-
Cc1nn(-c2ccc(F)cc2)c(Cl)c1C(=O)OC(C)C(=O)N(C)C1CCCCC1 (stereo unspecified)	?	?	-	0	12µM	-
Cc1cccc(C)c1OCC(=O)Nc1c(C(=O)c2ccc(Br)cc2)oc2ccccc12	-	0	-	-	?	-
COc1ccc(NC(=O)C2(C)Cc3c(-c4cccc(C(F)(F)F)c4)ccnc3O2)cc1OC (stereo unspecified)	-	16µM	-	0	21µM	-
CC1(C)C2CCC(C2)C1(C)NC(=O)CN1CCCC1 (stereo unspecified)	0	0	0	0	0	0
COc1ccc(NC(=O)COc2ccc(S(=O)(=O)NC3CCCCC3)cc2)cc1OC	-	?	-	-	20.6µM	-
O=C(Nc1nc2c(s1)CCCC2)c1cc2n(n1)C(C(F)(F)F)CC(C1CC1)N2 (stereo unspecified)	?	0	0	-60	?	0
CC(=O)N1CCc2c(sc(NC(=O)CS(=O)(=O)c3ccc(F)cc3)c2C(N)=O)C1	0	0	-	0	0	-
O=C(CSCc1ccccc1)Nc1cccc(F)c1	?	7.3µM	0	0	?	0
CCCCNc1cccc2c1S(=O)(=O)N(CCCC)CC(COCc1ccccc1)O2 (stereo unspecified)	-	?	-	0	16.4µM	-
Cc1ccc(C(=O)Nc2ccc3c(c2)OCCO3)c(Cl)c1	?	0	7.9µM	?	0	5µM
COC(=O)c1ccc(N2C(c3cccc(OC)c3)=Cc3ccc(F)cc3C2c2c(C)[nH]c3ccccc23)cc1 (stereo unspecified)	-	23.1µM	-	0	?	-
CCCCNC(=O)C1(C)CCN1C(=O)c1cc(F)ccc1C (stereo unspecified)	-	0	-	0	0	-
COc1ccc(/C=N\NC(=O)c2ccccc2F)cc1COc1ccc(F)cc1F	0	2.6µM	16µM	0	2.6µM	20µM
CC(C)(CNC(=O)CNC(=O)c1ccc(Cl)cc1Cl)N1CCOCC1	0	0	-	0	0	-
COc1ccc(S(=O)(=O)Nc2cccc3c2O[C@H](CN(C)CC2CCCCC2)[C@@H](C)CN([C@H](C)CO)C3=O)cc1	0	0	-	0	0	-
N#CCSc1ccccc1NC(=O)CN1C(=O)C(=O)N(Cc2ccccc2)C1=O	?	0	-	0	0	-
O=C(OCc1c(-c2ccccc2)ncc2ccccc12)c1ccc(Br)cc1	?	0	-	0	13µM	-
